Rows were chosen to be rich in hits. Some 2.4% of all compounds tested hit in one or more screens of this group.
Pol iota inh: DNA polymerase iota (human) inhibition. Pol iota fluorescent replication assay, 10 min. AID 588590. 390,000 compounds, 1% hits. Q9UNA4. Potency, µM (top dose mostly 115 µM), without a hit: at the highest dose activity, negative = inhibition, hits mostly inhibitors
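Fluorescent replication assay read twice, at 0 min and 10 min after adding 50 nM (final) substrate. Enzyme (10 nM) and compounds were first incubated 15 min at room temperature; enzyme-free buffer wells were negative controls.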
Pol beta inh: inhibitors of human DNA polymerase beta. P06746. Pol beta primer extension/strand displacement, fluorescence kinetic. Potency, µM (titrated, usually from 114 µM), inactives show top-dose activity change, negative = inhibition, hits mostly inhibitors. 340,000 compounds, 1.3% hits. AID 485314; also: % is scaled to controls: 0 for no effect and ±100 for the full control effect
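Values derive from four-parameter Hill fits of normalized kinetic data: reads at 0 and 10 min following addition of 50 nM substrate to 10 nM Pol beta preincubated 15 min with compound.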
Pol eta inh-1: inhibitors of human DNA polymerase eta. Q9Y253. recombinant Pol eta, fluorescent DNA replication assay. Potency, µM (highest dose often 114 µM), without a hit: top-dose activity change, negative = inhibition, most hits filed as inhibitors. 390,000 compounds, 1.2% hits; also: % is scaled to controls: 0 for no effect and ±100 for the full control effect
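Fluorescent replication assay: 50 nM final substrate added after a 15 min room-temperature compound preincubation with 10 nM enzyme. Signal taken at 0 min and again at 10 min.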
FEN1 inh-1: human FEN1 inhibition; 390,000 compounds, 0.35% hits; Recombinant FEN1 flap cleavage, fluorescence, 15 min; P39748; Potency, µM (titrated, usually from 114 µM), for the others: at the top dose activity change, negative = inhibition, hits mostly inhibitors; also: % is scaled to controls: 0 for no effect and ±100 for the full control effect; nearly all actives have a fitted effect of over 65% in size
Target sequence (P39748 whole entry, looked up): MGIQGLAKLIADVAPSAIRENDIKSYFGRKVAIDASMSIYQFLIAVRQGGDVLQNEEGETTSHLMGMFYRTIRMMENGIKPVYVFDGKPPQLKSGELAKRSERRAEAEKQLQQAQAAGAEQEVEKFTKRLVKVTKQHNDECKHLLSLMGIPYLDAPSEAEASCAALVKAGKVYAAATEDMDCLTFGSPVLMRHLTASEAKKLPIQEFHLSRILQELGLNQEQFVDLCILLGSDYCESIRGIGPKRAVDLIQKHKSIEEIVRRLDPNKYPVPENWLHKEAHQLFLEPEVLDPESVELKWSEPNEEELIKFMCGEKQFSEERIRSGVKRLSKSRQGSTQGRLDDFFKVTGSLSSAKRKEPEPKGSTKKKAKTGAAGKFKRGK
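Nuclease activity of 10 nM FEN1 was measured after 15 min of room-temperature exposure to titrated compounds, by adding 50 nM flap substrate and reading plates at 0 and 15 min.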
WRN helicase inh-1: inhibitors of human WRN helicase. Q14191. WRN helicase unwinding, fluorescent forked duplex, kinetic. Potency, µM (highest dose often 114 µM), for inactives: at the top dose activity change, negative = inhibition, usual class: inhibitors. 360,000 compounds, 0.46% hits. AID 651768; also: % is scaled to controls: 0 for no effect and ±100 for the full control effect; nearly all actives have a fitted effect of over 55% in size
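WRN at 20 nM final was preincubated with compound for 15 min at room temperature; reaction started with 100 nM forked duplex oligonucleotide carrying fluorophore and quencher plus 2 mM ATP (final). Unwinding followed kinetically by red fluorescence (ex 525/em 598 nm).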
Pol kappa inh-1: inhibitors of human DNA polymerase kappa; 400,000 compounds, 0.53% hits; Q9UBT6; purified Pol kappa, fluorescent DNA synthesis assay, 10 min; Potency, µM (series often up to 107 µM), for the others: top-dose activity, negative = inhibition, most hits filed as inhibitors; also: % is scaled to controls: 0 for no effect and ±100 for the full control effect
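Kinetic fluorescence screen: compound preincubated 15 min RT with 10 nM enzyme; 50 nM substrate (final) initiates; reads at 0/10 min.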
TbPGK inh: validation of Trypanosoma brucei phosphoglycerate kinase inhibitors; AID 686980; shares compounds with Pol kappa inh-1; TbPGK coupled GAPDH assay, Kinase-Glo luminescence; 500 compounds, 79% hits; Potency, µM (titrated, usually from 57.5 µM), inactives show at the highest dose activity change, negative = inhibition, usual class: inhibitors; also: % is scaled to controls: 0 for no effect and ±100 for the full control effect; nearly all actives have a fitted effect of over 65% in size
Pol iota confirm: Human Pol iota inhibitor confirmatory assay; shares compounds with Pol kappa inh-1; Pol iota primer extension, TAMRA/BHQ fluorescence; Potency, µM, actives largely listed as inhibitors; 1,500 compounds, 77% hits; AID 720496
Pol kappa inh-2: confirmation of human DNA polymerase kappa inhibitors; shares compounds with Pol eta inh-1; purified Pol-kappa, fluorescent strand-displacement substrate; Potency, µM, most hits filed as inhibitors; 920 compounds, 76% hits; AID 720501
Pol eta inh-2: Pol eta (human) inhibition, cherry-pick confirmation | shares compounds with Pol eta inh-1 | AID 720502 | Potency, µM, usual class: inhibitors | Pol eta primer extension, TAMRA/BHQ fluorescence, 10 min | 2,600 compounds, 64% hits
FEN1 inh-2: FEN1 inhibition, cherry-pick retest. 880 compounds, 79% hits. FEN1 flap cleavage, TAMRA/BHQ2 fluorogenic DNA substrate. Potency, µM, most hits filed as inhibitors. AID 720498. shares compounds with FEN1 inh-1; also: nearly all actives have a fitted effect of over 60% in size
WRN helicase inh-2: confirmation of human WRN helicase inhibitors | shares compounds with WRN helicase inh-1 | WRN helicase DNA unwinding, fluorescence kinetic | Potency, µM (doses to about 57.1 µM), for the others: at the highest dose activity, negative = inhibition, hits mostly inhibitors | 610 compounds, 63% hits | AID 720497; also: nearly all actives have a fitted effect of over 65% in size
TO DNA binding: counter-screen for WRN helicase inhibitors: DNA binding; shares compounds with WRN helicase inh-1; thiazole orange DNA binding displacement, fluorescence; Potency, µM (top dose mostly 57.1 µM), inactives show at the top dose activity change, negative = inhibition, actives largely listed as inhibitors; 610 compounds, 10% hits; AID 720499;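 also: drop in dye fluorescence marks compound binding to DNA; % is scaled to controls: 0 for no effect and ±100 for the full control effect; nearly all actives have a fitted effect of over 60% in size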
BLM helicase inh: BLM helicase inhibition, WRN selectivity check. Potency, µM (titrated, usually from 57.1 µM), inactives show at the highest dose activity change, negative = inhibition, most hits filed as inhibitors. Recombinant BLM helicase DNA unwinding, red fluorescence. 610 compounds, 60% hits. shares compounds with WRN helicase inh-1; also: nearly all actives have a fitted effect of over 60% in size
* = called active by the depositor; i = inactive; u = inconclusive; x = no result shown; [ ] = remark or other dose. Calls follow the shape of the dose curve; as a rule, active = well fitted curve in the direction sought with a large enough effect; inconclusive = small, poorly fitted or top-dose-only effect, or another doubt; inactive = no such curve, though single readings can be large; an effect the other way counts as inactive or inconclusive. Potency is read from the fitted curve at half-maximal effect.

SMILES | Pol iota inh | Pol beta inh | Pol eta inh-1 | FEN1 inh-1 | WRN helicase inh-1 | Pol kappa inh-1 | Pol iota confirm | Pol eta inh-2 | FEN1 inh-2 | WRN helicase inh-2 | TO DNA binding | BLM helicase inh | others
CN1/C(=C\C=C2/C(=O)Oc3ccccc3C2=O)C(C)(C)c2ccccc21 | -11% | 45µM* | 89µM* | 35µM* | 27µM* | u | 75* | 54* | 19* | 15µM* | x | i | Pol kappa inh-2=24*
CC(=O)c1c(C)[nH]c(C(=O)COc2cc(C)cc(C)c2)c1C | 17% | 11% | 1% | -4% | -11% | -6% | x | x | x | x | x | x
COC(=O)C1=C[C@@H](C(=O)OC)C2C3=C(C(=O)[C@@]2(C)NC(=O)c2ccccc2)[C@H](c2ccccc2)n2c(=O)n(-c4ccccc4)c(=O)n2[C@@H]3C1 (stereo partly drawn) | -7% | x | x | -8% | x | -10% | x | x | x | x | x | x
O=C(Nc1cccc(Br)c1)c1ccc2nc(N3C(=O)CCC3=O)sc2c1 | 8% | 2% | u | -22% | u | -1% | x | x | x | x | x | x
COc1ccc(-c2nc3cnc(N4CCOCC4)nc3n(CCc3ccccc3)c2=O)cc1 | x | x | x | x | x | -3%[60.1 µM] | x | x | x | x | x | x
CCOC(=O)c1cccc(NC(=O)Cn2c(=O)c3cccn3c3ccccc32)c1 | 20% | 2% | -9% | 3% | x | -3% | x | x | x | x | x | x
CC(=O)Nc1ccc(NC(=O)c2cc([N+](=O)[O-])cc([N+](=O)[O-])c2)cc1 | 22% | 3% | -17% | -17% | 2% | -17% | x | x | x | x | x | x
COc1ccc2cc([S+]([O-])Cc3ncc(C)c(OC)c3C)nc2c1 | x | x | x | x | x | 4%[60.1 µM] | x | x | x | x | x | x
CCn1c(SCc2nc3sc(C(=O)O)c(C)c3c(=O)[nH]2)nc2ccccc21 | 2.8µM* | 8.9µM* | 0.71µM* | 13µM* | 20µM* | 3.5µM* | 9.5* | 2.7* | 21* | 6.8µM* | 12µM* | 19µM* | TbPGK inh=u
COc1cc2c(oc(=O)c3cc(C)cc(OC)c32)c2c(C3OC(C)C(O)C(C)(O)C3O)ccc(O)c12 (stereo not drawn) | 14µM* | x | 4µM* | 3.5µM* | u | 40µM* | 30* | 21* | 0.85* | x | x | x
O=C1COc2ccc(C(=O)COC(=O)c3ccc4ccccc4n3)cc2N1 | u | u | u | -23% | u | -29% | 47* | u | x | 14µM* | 11% | 8.6µM*
NC(=O)COC(=O)c1c2c(nc3ccccc13)CCCCC2 | 10% | 25% | -2% | -12% | 11% | 2% | x | x | x | x | x | x
O=C(O)c1ccccc1NS(=O)(=O)c1ccc(N/N=C/c2cccc(O)c2O)c([N+](=O)[O-])c1 | 10µM* | x | 3.2µM* | 40µM* | 20µM* | 28µM* | 34* | 30* | 48* | 19µM* | 27µM* | 6.1µM* | TbPGK inh=12µM*
O=C(CN1CCN(S(=O)(=O)c2ccc(F)cc2)CC1)c1ccc(O)c(O)c1 | 51% | -30% | -6% | -3% | -3% | -12% | x | x | x | x | x | x
O=C(Nc1ccc2nsnc2c1)C1CC1 | 22% | -2% | 0% | 3% | -35%[57.1 µM] | -11% | x | x | x | x | x | x
Cc1cc(C(=O)CSc2nnc(-c3ccccc3)n2C)c(C)n1C | -6% | -26% | -3% | -9% | 1% | -20% | x | x | x | x | x | x
N#C/C(=C\c1ccc([N+](=O)[O-])o1)C(=O)Nc1ccc(F)cc1 | u | 40µM* | 22µM* | -19% | u | 79µM* | u | 48* | 48* | x | x | x
O=C(c1ccc(=O)oc1)N1CCCc2ccccc21 | 13µM* | -101% | 3.5µM* | 56µM* | u | 20µM* | 42* | 30* | x | 22µM* | -9% | 24µM*
Cc1cc(C)c2c(N)c3cccc(C)c3nc2n1 | u | 13µM* | -19% | 25µM* | 0% | u | 34* | x | 15* | x | x | x
Cc1ccc(C)n1-c1sc2c(c1C(=O)O)CCCC2 | u | 14µM* | 7.9µM* | 2% | u | 50µM* | 60* | 27* | x | 14µM* | 0% | 15µM*
CCC[C@H]1C[C@H](C(=O)NC(C(C)Cl)C2O[C@@H](SC)C(OP(=O)(O)O)[C@@H](O)[C@@H]2O)N(C)C1 (stereo partly drawn) | x | x | x | x | x | -9%[60.1 µM] | x | x | x | x | x | x
N#C/C(=C\c1ccc(-c2cc(Cl)ccc2Cl)o1)C(=O)Nc1ccccc1C(=O)O | u | u | 40µM* | u | x | u | 75* | u | x | 17µM* | 11µM* | 3µM* | Pol kappa inh-2=11*
COc1cccc(NC(=O)Cn2cc(C(=O)c3ccc(C)cc3)c(=O)c3cc(OC)ccc32)c1 | u | 20µM* | 79µM* | 79µM* | x | 2% | 47* | x | u | x | x | x
